Common to all, as to conditions: 25 µM; exposure: 24-48 hpf
Assay [1] deals with Danio rerio Tg(wt1b:EGFP) embryo, pronephros. The assay is described as follows: glomerular separation, fold change vs DMSO control; higher = glomeruli further apart (abnormal). A digest of the protocol: (§1)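 In HEPES-buffered E3 with 0.003% PTU and 0.5% DMSO, dechorionated Tg(wt1b:EGFP) zebrafish embryos were exposed to 25 μM compound from 24 to 48 hpf at 28.5°C. Pronephroi were then imaged dorsally at 470 nm in 10 z-slices, in 96-well plates filled with agarose. On maximum projections, a Fiji macro turned 16 manually placed reference points into distances and angles, and values more than 2 SD from the feature mean were excluded. Features are fold changes relative to the mean of DMSO-treated embryos from the same day.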

Assay [2] has the same test system. As to the kind of experiment: glomerular width (mean of left and right), fold change vs DMSO control; higher = wider glomerulus. A digest of the protocol: as §1
The test system is the same in assay [3]. As to the kind of experiment: fraction of imaged embryos annotated as normal kidney; higher = less nephrotoxic; extreme values may be limits of the assay. Put shortly:
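Dechorionated Tg(wt1b:EGFP) zebrafish embryos were exposed in 12-well plates to 25 μM compound in 0.5% DMSO, 5 mM HEPES-buffered E3 with 0.003% PTU, from 24 to 48 hpf at 28.5°C. Tricaine-anaesthetised larvae were oriented dorsally in agarose-filled 96-well plates, and pronephroi were imaged by widefield fluorescence (470 nm, 10 z-slices). Each embryo was manually annotated from maximum projections. The read-out is the fraction of embryos per treatment assigned to the normal-kidney category.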

For assay [4] the test system is unchanged. The assay is described as follows: pronephric angle neck segment to proximal convoluted tubule (mean of left and right), fold change vs DMSO control; higher = larger pronephric angle. A digest of the protocol: as §1

Each structure is given as a SMILES string. Counter-ions that a name gives are not always drawn. ± gives the standard deviation or the standard deviation of the averaged measurements.

`CC(=O)OC[C@H]1O[C@@H]([S-])[C@H](OC(C)=O)[C@@H](OC(C)=O)[C@@H]1OC(C)=O.CCP(CC)CC.[Au+]` [Auranofin] came in with a glomerular separation in assay [1] of 1.55 ± 0.79. Also, in assay [2], the glomerular width worked out at 0.789 ± 0.038. Also, in assay [3], the “fraction of imaged embryos annotated as normal kidney” value (“fraction of imaged embryos annotated” for short) is 0.417. In addition, the “pronephric angle neck segment” value in assay [4] stood at 1.19 ± 0.024.

For `Nc1nc(=O)n([C@@H]2CS[C@H](CO)O2)cc1F` [(-)-Emtricitabine], in assay [1], the glomerular separation amounted to 1.08 ± 0.4. Also, the glomerular width in assay [2] came out at 1.06 ± 0.019. Further, in assay [3], the “fraction of imaged embryos annotated” value is 0.917. In assay [4], the “pronephric angle neck segment” value came out at 0.999 ± 0.073.

The compound `CC(C)c1ccc2oc3nc(N)c(C(=O)O)cc3c(=O)c2c1` [Amlexanox] gave a glomerular separation in assay [1] of 1.84 ± 0.69. In assay [2], the glomerular width stood at 1.04 ± 0.036. In addition, the “pronephric angle neck segment” value in assay [4] was 0.955 ± 0.017.

`Nc1c2c(nc3ccccc13)CCCC2` [Tacrine hydrochloride] gave a glomerular separation in assay [1] of 1.09 ± 0.33. The compound further yielded a glomerular width in assay [2] of 1.01 ± 0.029. The “fraction of imaged embryos annotated” value in assay [3] worked out at 0.833. Besides, the “pronephric angle neck segment” value in assay [4] worked out at 1.03 ± 0.042.

In turn, `OCCN1CCN(CCCN2c3ccccc3Sc3ccc(Cl)cc32)CC1` [Perphenazine] had a glomerular separation in assay [1] of 0.838 ± 0.23. The compound further yielded a glomerular width in assay [2] of 1.07 ± 0.063. The “fraction of imaged embryos annotated” value in assay [3] came out at 0.917. Moreover, the “pronephric angle neck segment” value in assay [4] came to 1.03 ± 0.012.

Consider `NC(=O)C(c1ccccc1)(c1ccccc1)[C@@H]1CCN(CCc2ccc3c(c2)CCO3)C1` [Darifenacin hydrobromide], for which the glomerular separation in assay [1] was found to be 0.963 ± 0.39. The compound also gave a glomerular width in assay [2] of 1.09 ± 0.019. Also, in assay [4], the “pronephric angle neck segment” value was 1 ± 0.029.

In turn, `CCC(C)(C)C(=O)O[C@H]1C[C@@H](C)C=C2C=C[C@H](C)[C@H](CC[C@@H]3C[C@@H](O)CC(=O)O3)[C@H]21` [Simvastatin] came in with a glomerular separation in assay [1] of 4.7 ± 1.8. This compound showed a glomerular width in assay [2] of 0.658 ± 0.034. Further, the “pronephric angle neck segment” value in assay [4] stood at 1.8 ± 0.065.

In turn, `CCCCNc1cc(C(=O)O)cc(S(N)(=O)=O)c1Oc1ccccc1` [Bumetanide] had a glomerular separation in assay [1] of 1.41 ± 0.43. The compound further had a glomerular width in assay [2] of 1.08 ± 0.023. In assay [3], the “fraction of imaged embryos annotated” value turned out to be 0.75. For the same compound, the “pronephric angle neck segment” value in assay [4] stood at 1 ± 0.022.

`CCCNC(C)C(=O)Nc1ccccc1C` (stereo unspecified) [Prilocaine hydrochloride]: the glomerular separation in assay [1] is 1.28 ± 1.1. In addition, the glomerular width in assay [2] amounted to 0.947 ± 0.032. In addition, in assay [3], the “fraction of imaged embryos annotated” value turned out to be 0.75. In assay [4], the “pronephric angle neck segment” value was determined as 1.02 ± 0.081.

Turning to `CNCCC(Oc1ccc(C(F)(F)F)cc1)c1ccccc1` (stereo unspecified) [Fluoxetine hydrochloride], the glomerular separation in assay [1] amounted to 1.23 ± 0.69. Further, in assay [2], the glomerular width came to 0.903 ± 0.041. Moreover, in assay [3], the “fraction of imaged embryos annotated” value stood at 0.583. Moreover, the “pronephric angle neck segment” value in assay [4] turned out to be 1.04 ± 0.054.

`CCOc1ccc2nc(S(N)(=O)=O)sc2c1` [Ethoxzolamide] returned a glomerular separation in assay [1] of 2.05 ± 1.5. Further, the glomerular width in assay [2] turned out to be 1.08 ± 0.0034. Also, in assay [4], the “pronephric angle neck segment” value was 1.2306 ± 0.00079.

`C[C@H]1C[C@H]2[C@@H]3CCC4=CC(=O)C=C[C@]4(C)[C@@]3(F)[C@@H](O)C[C@]2(C)[C@@]1(O)C(=O)CO` [Betamethasone] showed a glomerular separation in assay [1] of 1.2 ± 0.31. The glomerular width in assay [2] was 1.17 ± 0.088. The “fraction of imaged embryos annotated” value in assay [3] came to 0.583. Moreover, in assay [4], the “pronephric angle neck segment” value worked out at 1.04 ± 0.053.

Compound `CNC(C)CCC=C(C)C` (stereo unspecified) [Isometheptene mucate] yielded a glomerular separation in assay [1] of 0.941 ± 0.26. This compound gave a glomerular width in assay [2] of 0.958 ± 0.039. Besides, in assay [3], the “fraction of imaged embryos annotated” value stood at 0.917. For the same compound, the “pronephric angle neck segment” value in assay [4] turned out to be 0.977 ± 0.024.

In the case of `COc1ccc(CCN(C)CCCC(C#N)(c2ccc(OC)c(OC)c2)C(C)C)cc1OC` (stereo unspecified) [Verapamil hydrochloride], in assay [1], the glomerular separation worked out at 1.1 ± 0.41. The compound further yielded a glomerular width in assay [2] of 0.995 ± 0.019. The “pronephric angle neck segment” value in assay [4] was 1.075 ± 0.0043.

`N=C(N)NC(=N)NCCc1ccccc1` [Phenformin hydrochloride]: in assay [1], the glomerular separation stood at 0.95 ± 0.25. The compound also had a glomerular width in assay [2] of 0.978 ± 0.021. The “fraction of imaged embryos annotated” value in assay [3] stood at 0.917. Also, the “pronephric angle neck segment” value in assay [4] was found to be 0.956 ± 0.029.

As to `CC(C(=O)O)c1cccc(C(=O)c2ccccc2)c1` (stereo unspecified) [Ketoprofen], the glomerular separation in assay [1] turned out to be 1.58 ± 0.77. This compound gave a glomerular width in assay [2] of 0.83 ± 0.037. In assay [4], the “pronephric angle neck segment” value is 1.1 ± 0.028.

Regarding `OC(Cn1cncn1)(Cn1cncn1)c1ccc(F)cc1F` [Fluconazole], the glomerular separation in assay [1] was 1.11 ± 0.31. This compound displayed a glomerular width in assay [2] of 0.967 ± 0.095. In assay [3], the “fraction of imaged embryos annotated” value worked out at 0.917. For the same compound, the “pronephric angle neck segment” value in assay [4] turned out to be 0.978 ± 0.021.

Take `C[C@@H]1CCC[C@H](C)N1NC(=O)c1ccc(Cl)c(S(N)(=O)=O)c1` [Clopamide]: the glomerular separation in assay [1] stood at 0.881 ± 0.2. The glomerular width in assay [2] worked out at 1.01 ± 0.02. For the same compound, the “fraction of imaged embryos annotated” value in assay [3] is 0.917. For the same compound, in assay [4], the “pronephric angle neck segment” value is 0.98 ± 0.051.

`O=P(O)(O)C(O)(Cn1ccnc1)P(=O)(O)O` [Zoledronic acid hydrate] returned a glomerular separation in assay [1] of 1.2 ± 0.37. The compound also returned a glomerular width in assay [2] of 1.04 ± 0.015. Also, the “fraction of imaged embryos annotated” value in assay [3] is 1. Moreover, in assay [4], the “pronephric angle neck segment” value is 0.989 ± 0.0085.

`CCc1cc(C(N)=S)ccn1` [Ethionamide] displayed a glomerular separation in assay [1] of 0.955 ± 0.39. In addition, the glomerular width in assay [2] stood at 0.97628 ± 0.00041. Also, the “fraction of imaged embryos annotated” value in assay [3] amounted to 0.75. In addition, in assay [4], the “pronephric angle neck segment” value was found to be 0.96 ± 0.039.

In assay [1], `CC(C)CN(C[C@@H](O)[C@H](Cc1ccccc1)NC(=O)O[C@H]1CO[C@H]2OCC[C@H]21)S(=O)(=O)c1ccc(N)cc1` [Darunavir] showed a glomerular separation of 1.16 ± 0.42. The glomerular width in assay [2] is 0.976 ± 0.018. The “pronephric angle neck segment” value in assay [4] stood at 0.9599 ± 0.0035.

As to `Nc1nc(=O)[nH]cc1F` [Flucytosine], the glomerular separation in assay [1] amounted to 0.784 ± 0.38. Also, the glomerular width in assay [2] worked out at 1.0052 ± 0.0006. In addition, the “fraction of imaged embryos annotated” value in assay [3] turned out to be 0.75. Moreover, the “pronephric angle neck segment” value in assay [4] was 1.003 ± 0.0094.

Consider `CC1(C)[C@H](C(=O)O)N2C(=O)C[C@H]2S1(=O)=O` [Sulbactam], for which the glomerular separation in assay [1] is 0.653 ± 0.18. The glomerular width in assay [2] stood at 1.07 ± 0.04. The “pronephric angle neck segment” value in assay [4] worked out at 0.952 ± 0.039.

For `CN(C)CCCN1c2ccccc2Sc2ccc(C(F)(F)F)cc21` [Triflupromazine hydrochloride], the glomerular separation in assay [1] was 0.863 ± 0.37. Further, the glomerular width in assay [2] was found to be 1.033 ± 0.0067. Further, the “pronephric angle neck segment” value in assay [4] came to 0.954 ± 0.014.

In assay [1], `CC1(C)[C@@H](OC(=O)CCC(=O)O)CC[C@]2(C)[C@H]3C(=O)C=C4[C@@H]5C[C@@](C)(C(=O)O)CC[C@]5(C)CC[C@@]4(C)[C@]3(C)CC[C@@H]12` [Carbenoxolone disodium salt] came in with a glomerular separation of 0.718 ± 0.41. This compound also returned a glomerular width in assay [2] of 1.04 ± 0.031. Further, in assay [3], the “fraction of imaged embryos annotated” value was found to be 0.667. Besides, in assay [4], the “pronephric angle neck segment” value was found to be 0.9894 ± 0.0072.

Turning to `CCN(CCO)CCCC(C)Nc1ccnc2cc(Cl)ccc12` (stereo unspecified) [Hydroxychloroquine sulfate], the glomerular separation in assay [1] turned out to be 1.03 ± 0.49. In assay [2], this compound returned a glomerular width of 1.038 ± 0.0043. The “fraction of imaged embryos annotated” value in assay [3] came out at 0.833. Further, in assay [4], the “pronephric angle neck segment” value was found to be 0.935 ± 0.055.

`C[C@@]1(O)CCOC(=O)C1` [Mevalonic-D, L acid lactone] yielded a glomerular separation in assay [1] of 0.897 ± 0.23. The same compound gave a glomerular width in assay [2] of 1.09 ± 0.03. Further, the “fraction of imaged embryos annotated” value in assay [3] was 0.75. In addition, the “pronephric angle neck segment” value in assay [4] worked out at 1.062 ± 0.0042.

`O=C(N[C@H](CO)[C@H](O)c1ccc([N+](=O)[O-])cc1)C(Cl)Cl` [Chloramphenicol] had a glomerular separation in assay [1] of 1.33 ± 0.57. The glomerular width in assay [2] amounted to 0.954 ± 0.035. The “fraction of imaged embryos annotated” value in assay [3] amounted to 1. For the same compound, the “pronephric angle neck segment” value in assay [4] was determined as 0.935 ± 0.052.

The compound `CC(=O)O[C@]1(C(C)=O)CC[C@H]2[C@@H]3C=C(C)C4=CC(=O)CC[C@@H]4[C@H]3CC[C@@]21C` [Nomegestrol acetate] showed a glomerular separation in assay [1] of 1.02 ± 0.29. Besides, the glomerular width in assay [2] was 0.953 ± 0.054. In addition, in assay [3], the “fraction of imaged embryos annotated” value was determined as 0.909. The “pronephric angle neck segment” value in assay [4] came to 1.131 ± 0.0084.

For the compound `COc1cc2nc(N(C)CCCNC(=O)C3CCCO3)nc(N)c2cc1OC` (stereo unspecified) [Alfuzosin hydrochloride], the glomerular separation in assay [1] came out at 1.23 ± 0.62. Further, the glomerular width in assay [2] was found to be 1.01 ± 0.02. Further, in assay [3], the “fraction of imaged embryos annotated” value was 0.818. Also, in assay [4], the “pronephric angle neck segment” value is 0.953 ± 0.036.

Source of the values: the supplement of paper PMC7366291.
